This excerpt belongs to a sample that is enriched for hits.
a7 integrin act: activators of alpha7 integrin expression for muscular dystrophy; alpha7betagal myoblasts, beta-gal FDG fluorescence, 48 h; Potency, µM (doses to about 38.3 µM), for the others: at the highest dose activation, hits mostly activators; 350,000 tested, 0.064% active;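 further: potency means the concentration at half of the fitted maximal effect; 100% = response of the positive control SU9516; nearly all actives have a fitted effect of over 60% in size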
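alpha7betagal+/- myoblasts (passage 13, 250/well) treated 48 h at 37C with compounds at 1:260 dilution of DMSO stock. Lysed, then beta-galactosidase activity read as FDG fluorescence (ex 480/em 540) after 30 min, with pre-read for autofluorescence.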
RORgamma inh: ROR gamma (mouse) transcription inhibition | Drosophila S2 Gal4-RORgamma UAS-luciferase reporter, 20 h | Potency, µM (doses to about 53.6 µM), without a hit: at the top dose activity change, negative = inhibition, most hits filed as inhibitors | 310,000 tested, 5.4% active; further: potency means the concentration at half of the fitted maximal effect; on the % scale 0 is the no-effect control and ±100 the full control effect; nearly all actives have a fitted effect of over 60% in size
Target sequence (P51450 whole entry, looked up, the tested form may be a part): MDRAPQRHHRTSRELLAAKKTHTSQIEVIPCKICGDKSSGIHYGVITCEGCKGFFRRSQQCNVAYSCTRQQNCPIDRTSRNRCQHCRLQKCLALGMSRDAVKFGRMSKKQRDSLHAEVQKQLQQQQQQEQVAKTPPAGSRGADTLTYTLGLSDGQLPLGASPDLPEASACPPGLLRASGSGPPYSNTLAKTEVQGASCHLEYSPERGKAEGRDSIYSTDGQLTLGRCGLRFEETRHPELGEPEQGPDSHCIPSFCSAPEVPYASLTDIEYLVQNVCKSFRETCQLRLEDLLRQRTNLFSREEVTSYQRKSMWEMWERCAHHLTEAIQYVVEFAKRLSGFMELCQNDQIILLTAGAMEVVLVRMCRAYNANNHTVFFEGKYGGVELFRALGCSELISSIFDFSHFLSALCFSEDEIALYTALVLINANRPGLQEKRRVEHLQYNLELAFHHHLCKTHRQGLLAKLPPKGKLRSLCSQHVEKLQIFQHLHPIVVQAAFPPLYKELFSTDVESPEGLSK
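Stable Schneider cell line, Gal4 DNA-binding domain fused to ROR gamma, UAS-luciferase. Cmpd 1 hr RT → CuSO4 700 uM final → 20 hr RT → luciferase reagent 10 min → luminescence.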
Giardia kill: kills Giardia lamblia; Giardia lamblia trophozoite viability; activity change, % at 7.66 µM, hits read low; 340,000 tested, 0.15% active; AID 540267; in the data active means activity change below about -80%; inconclusive means between about -30% and that limit;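 further: parasites exposed to compound for two days anaerobically before the ATP read; on the % scale 0 is the no-effect control and ±100 the full control effect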
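Giardia lamblia trophozoites (100 cells/well) were incubated with compounds for 48 h at 37 deg C under anaerobic conditions. Viability was read as ATP content by one-step luminescence after 15-30 min at room temperature.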
ERG-DNA inh: blocks human ERG Ets domain binding to DNA; P11308; fluorescence polarization, His-ERG Ets domain / labelled DNA; Potency, µM (doses to about 76.9 µM), for the others: top-dose FP activity, negative = inhibition, hits mostly inhibitors; 370,000 tested, 0.028% active; AID 624246; active means well fitted inhibition curve with a large enough effect in the polarisation, with a control signal flat; inconclusive means small, poorly fitted or top-dose-only effect, or effect the other way, or a change in a side signal; inactive means no such curve, though single readings can be large or run the other way; the % refers to the polarisation;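 further: polarization taken with two DNA probes labelled with fluorescein and Texas red; potency means the concentration at half of the fitted maximal effect; % of control where 0% means no effect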
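His-tagged ERG Ets domain (1 uM in the protein solution; 300mM KCl, 50mM Tris-HCl, 1mM EDTA, 1mM DTT, pH 7.5) received compound, then a probe mix of 5 nM fluorescein-DNA and 100nM Texas-615-DNA. Fluorescence polarization was read for both dyes.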
Gal4-VP16 FLuc: counter-screen for ROR gamma inhibitors: Gal4-VP16 reporter; Drosophila S2 Gal4-VP16 UAS-luciferase, luminescence, 20 h; Potency, µM (highest dose often 53.6 µM), without a hit: at the top dose activity, negative = inhibition, hits mostly inhibitors; 310,000 tested, 3.5% active; AID 2546;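 further: Gal4-VP16 expression switched on by copper sulfate through the metallothionein promoter; potency means the concentration at half of the fitted maximal effect; on the % scale 0 is the no-effect control and ±100 the full control effect; nearly all actives have a fitted effect of over 50% in size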
Active calls of the source: *; ? = inconclusive; nt = no result shown; [ ] = remark or other dose. Unless noted, the call rests on the fitted dose curve; in most records, active means well fitted curve in the direction sought with a large enough effect; inconclusive means small, poorly fitted or top-dose-only effect, or another doubt; inactive means no such curve, though single readings can be large; an effect the other way counts as inactive or inconclusive.

SMILES | a7 integrin act | RORgamma inh | Giardia kill | ERG-DNA inh | Gal4-VP16 FLuc
COc1ccc2c(c1)CCC/C2=N/OC(=O)c1ccccc1OC | -2% | 4% | 15 | 10% | 2%
Cc1occc1C(=O)NNC(=S)NC(=O)COc1ccc(Cl)cc1Cl | 18% | 16µM* | -16 | 13% | ?
COc1ccc(-n2nc3c(N4CCC(C(=O)NCc5cccc(C)c5)CC4)nnc(C)c3c2C)cc1 | 2% | ? | 18 | 2% | 20µM*
N#Cc1cccc2c1-c1ccccc1/C2=N/NC(N)=S | -66% | 4µM* | 4 | 16% | 5µM*
O=C(NC(=S)NCc1ccccc1)c1cccc(Cl)c1 | -50% | 6.3µM* | -5 | -8% | 7.1µM*
C/C(=N\NC(=S)Nc1ccccc1)C1Cc2ccccc2C(=O)O1 (centres undefined) | 0% | 25% | 8 | -15% | -3%
Fc1ccc(NC(=S)NCCc2ccc(Cl)cc2)cc1 | -21% | 1.1µM* | 8 | -4% | 3.2µM*
O=S(=O)(NC(=S)c1ccccc1)c1ccc(F)cc1 | -9% | 11µM* | 6 | 4% | ?
CC(C)Oc1ccc(CN2CCc3nc(Nc4ccc5c(c4)OCCO5)ncc3C2)cc1 | nt | nt | nt | 0% | nt
CCn1c(=O)cc(OCC(=O)NCc2ccco2)c2ccccc21 | 0% | 4% | 10 | 4% | 1%
COc1ccc(NC(=O)c2cc(C3CC3)nc3c2cnn3C(C)C)cc1OC | 15% | nt | 42 | 8% | nt
COc1ccc(/C=C2/SC(=S)N(CCCC(=O)Nc3ccc(O)cc3)C2=O)cc1 | -61% | 0.28µM* | -6 | -9% | 1.4µM*
O=C(CC1C[C@H](C(=O)N2CCCCC2)[C@@]2(CCc3ccccc3)c3[nH]c4ccccc4c3CCN2C1=O)NCCCn1ccnc1 (some centres undefined) | -2% | nt | -6 | -2% | nt
COc1ccc(Cc2nc3ccc(C(=O)NCc4cccc(C)n4)cc3o2)cc1OC | 13% | nt | nt | nt | nt
CCOC(=O)N/N=C1/C[C@@H](O)[C@@H](O)[C@@H]2[C@@H]3C(=O)N(c4cccc(Oc5ccccc5)c4)C(=O)[C@H]3CC[C@H]12 | nt | -5%[10 µM] | nt | nt | 1%[10 µM]
O=C(CCCN1C(=O)/C(=C\c2cccs2)SC1=S)Nc1ccccc1O | -8% | nt | nt | nt | nt
COc1ccc(CCNC(=O)C(=O)NCC2OCCN2S(=O)(=O)c2ccc(Br)cc2)cc1OC (centres undefined) | 18% | ? | 13 | -2% | 7.9µM*
CN1CCN(C(c2ccccn2)c2cc(Cl)c3cccnc3c2O)CC1 (centres undefined) | 6% | 1.4µM* | 7 | -5% | 5µM*
Cc1ccc2nc(-c3cccc(N)c3)[nH]c2c1 | 9% | 7.9µM* | ? | 1% | 8.9µM*
Cc1cccc(S(=O)(=O)c2cn(Cc3ccc(F)cc3)c3cc(N4CCOCC4)c(F)cc3c2=O)c1 | nt | nt | nt | 3% | nt
CCc1nnc(NC(=O)c2nc(S(=O)(=O)Cc3ccc(C)cc3)ncc2Cl)s1 | -73% | 16µM* | 0 | 6% | 11µM*
C=CCNC(=O)C1CC1(c1cccc(C)c1)c1cccc(C)c1 (centres undefined) | -29% | nt | 22 | -3% | nt
Cc1ccc(C(=O)NC(=S)NCc2ccco2)cc1 | -18% | 10µM* | 11 | -5% | ?
CC(C)NC(=S)N/N=C/c1cccs1 | 9% | 0.79µM* | 13 | -7% | 1.1µM*
O=C(NC(=S)N1CCN(c2ccc(Cl)cc2[N+](=O)[O-])CC1)c1cccs1 | -57% | 0.28µM* | 3 | 7% | nt
SMILES | a7 integrin act | RORgamma inh | Giardia kill | ERG-DNA inh | Gal4-VP16 FLuc
c1ccc(CN2CCN(C3=Nc4cccc5cccc3c45)CC2)cc1 | -18% | ? | 0 | 4% | -24%
COc1ccc(C(=O)C(CN2CCOCC2)c2ccccc2)cc1 (centres undefined) | -51% | 13µM* | -12 | -2% | ?
CN(Cc1ccccc1)S(=O)(=O)c1ccc(NC(=S)NC(=O)C2CCCC2)cc1 | -7%[7.66 µM] | 5µM* | -6 | 14% | ?
C=CCn1c(N)c(-c2nc3ccccc3n2C)sc1=S | -11% | -160% | 4 | -2% | ?
O=C(/C=C/c1cccs1)c1ccc(N2CCOCC2)cc1 | -16% | 7.9µM* | ? | 0% | 14µM*
c1ccc2[nH]c(-c3cnco3)cc2c1 | -10% | 18% | ? | 8% | 15%
CCCCc1nn2c(=O)cc(COC(=O)c3ccccc3C)nc2s1 | nt | nt | nt | 1% | nt
Cc1[nH]nc2c1C(C1CC=CCC1)C(C#N)=C(N)O2 (centres undefined) | 11% | 6.3µM* | -13 | -7% | 11µM*
CCc1ccc(N/C(SCc2cccc(F)c2)=C(/C#N)C(=O)NCc2ccco2)cc1 | -10% | 1.6µM* | -5 | -5% | 6.3µM*
COc1ccc(C(=O)NC(=S)N2CCN(c3ccc([N+](=O)[O-])cc3)CC2)cc1 | -12% | 0.63µM* | -2 | -10% | 0.89µM*
COc1cc(/C=C2\CCCc3c2nc2ccccc2c3C(=O)O)cc(Br)c1O | -16% | 3% | -1 | 3% | -2%
O=C1C(=O)N(c2nccs2)C(c2ccccc2F)/C1=C(\O)c1ccc2c(c1)OCCO2 (centres undefined) | 15% | 1% | -4 | 1% | 5%
COc1cc(SC#N)ccc1N=Cc1c(C)[nH]n(-c2ccc(C)c(C)c2)c1=O | -61% | 4.5µM* | -9 | 26% | 4.5µM*
COc1ccccc1-c1nnc(NC(=O)c2ccc(S(=O)(=O)N(C)C)cc2)o1 | -10% | 0.71µM* | 7 | 0% | 0.63µM*
O=C(NC(=S)Nc1c(F)cc(F)cc1Br)c1ccc2c(c1)OCCO2 | -13% | 7.9µM* | -5 | 8% | ?
Cc1ccc(-c2nc(N/N=C/c3ccncc3)c3ccccc3n2)cc1 | 17% | ? | -5 | 6% | 0.28µM*
O=C(Nc1nnc(-c2ccc(Cl)cc2)o1)Nc1ccccc1Cl | 4% | -5% | -18 | -5% | -4%
COc1cccc2c1C(=O)c1c(O)c3c(c(O)c1C2=O)C[C@@](O)(C(=O)CO)C[C@@H]3O[C@@H]1C[C@H](N)[C@H](O)[C@H](C)O1 | nt | 11µM* | nt | nt | 7.9µM*
Cc1ccc(OCc2nc3ccccc3n2CCOc2ccc(Cl)cc2)cc1 | nt | nt | nt | -2% | nt
Cn1cc(/C=C(\C#N)C(=O)Nc2ncc(Cc3ccc(Cl)cc3)s2)c2ccccc21 | 4% | 2µM* | 1 | -2% | 2.5µM*
Cn1c(=O)c2c(nc(NCc3ccco3)n2C)n(C)c1=O | -14% | -1% | -7 | nt | 8%
O=C1c2cc(O)cc(O)c2OC[C@@H]1c1ccc(O)c(O)c1 | nt | 1% | nt | nt | -3%
S=C(NCCc1ccccc1)NCC(c1ccco1)N1CCCCC1 (centres undefined) | -13% | 10µM* | 6 | 5% | ?
O=C(CCn1cnc2ccccc21)N/N=C/c1ccccc1O | -28% | 0.45µM* | -2 | 9% | 0.63µM*
C=CCOC(=O)N[C@H](c1ccccc1)C(C(C)=O)C(C)=O | nt | -5% | nt | nt | -1%
O=C(N/N=C1\CC2CC=CC12)c1ccc(COc2ccccc2)cc1 (centres undefined) | 10% | 5µM* | 3 | -12% | 5µM*
CC12CCC(C(=O)N(CSC(=S)N/N=C\c3ccccc3Cl)C1=O)C2(C)C (centres undefined) | 14% | ? | 1 | -3% | 0%
